Measured values as given in PubChem BioAssay AID1224864 (Chung Lab, Department of Pediatrics, Emory University, 2016).
Hit rate of the full screen: of about 2,000 compounds, about 20 (1%) were called active. The rule behind the calls is not given here. The sample as a whole holds a higher share of actives than the screen did.

target: Cystic fibrosis transmembrane conductance regulator (Homo sapiens) (UniProt P13569); test: correctors of F508del-CFTR surface localization, primary screen, imaging, HeLa, high-content microscopy, immunofluorescence (AID 1224864); settings: PM immunofluorescence imaging, 24 h, at 10 µM, stronger effect = higher value; total CFTR intensity: measured here: total cellular F508del-CFTR signal unless noted;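 note: HeLa cells stably expressing F508del-CFTR stained with 3G11 antibody against NBD1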;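 for plasma membrane CFTR intensity: mean immunofluorescence in a thin cell-margin band taken as plasma membrane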
Sequence (P13569 whole entry, looked up, stated change not applied): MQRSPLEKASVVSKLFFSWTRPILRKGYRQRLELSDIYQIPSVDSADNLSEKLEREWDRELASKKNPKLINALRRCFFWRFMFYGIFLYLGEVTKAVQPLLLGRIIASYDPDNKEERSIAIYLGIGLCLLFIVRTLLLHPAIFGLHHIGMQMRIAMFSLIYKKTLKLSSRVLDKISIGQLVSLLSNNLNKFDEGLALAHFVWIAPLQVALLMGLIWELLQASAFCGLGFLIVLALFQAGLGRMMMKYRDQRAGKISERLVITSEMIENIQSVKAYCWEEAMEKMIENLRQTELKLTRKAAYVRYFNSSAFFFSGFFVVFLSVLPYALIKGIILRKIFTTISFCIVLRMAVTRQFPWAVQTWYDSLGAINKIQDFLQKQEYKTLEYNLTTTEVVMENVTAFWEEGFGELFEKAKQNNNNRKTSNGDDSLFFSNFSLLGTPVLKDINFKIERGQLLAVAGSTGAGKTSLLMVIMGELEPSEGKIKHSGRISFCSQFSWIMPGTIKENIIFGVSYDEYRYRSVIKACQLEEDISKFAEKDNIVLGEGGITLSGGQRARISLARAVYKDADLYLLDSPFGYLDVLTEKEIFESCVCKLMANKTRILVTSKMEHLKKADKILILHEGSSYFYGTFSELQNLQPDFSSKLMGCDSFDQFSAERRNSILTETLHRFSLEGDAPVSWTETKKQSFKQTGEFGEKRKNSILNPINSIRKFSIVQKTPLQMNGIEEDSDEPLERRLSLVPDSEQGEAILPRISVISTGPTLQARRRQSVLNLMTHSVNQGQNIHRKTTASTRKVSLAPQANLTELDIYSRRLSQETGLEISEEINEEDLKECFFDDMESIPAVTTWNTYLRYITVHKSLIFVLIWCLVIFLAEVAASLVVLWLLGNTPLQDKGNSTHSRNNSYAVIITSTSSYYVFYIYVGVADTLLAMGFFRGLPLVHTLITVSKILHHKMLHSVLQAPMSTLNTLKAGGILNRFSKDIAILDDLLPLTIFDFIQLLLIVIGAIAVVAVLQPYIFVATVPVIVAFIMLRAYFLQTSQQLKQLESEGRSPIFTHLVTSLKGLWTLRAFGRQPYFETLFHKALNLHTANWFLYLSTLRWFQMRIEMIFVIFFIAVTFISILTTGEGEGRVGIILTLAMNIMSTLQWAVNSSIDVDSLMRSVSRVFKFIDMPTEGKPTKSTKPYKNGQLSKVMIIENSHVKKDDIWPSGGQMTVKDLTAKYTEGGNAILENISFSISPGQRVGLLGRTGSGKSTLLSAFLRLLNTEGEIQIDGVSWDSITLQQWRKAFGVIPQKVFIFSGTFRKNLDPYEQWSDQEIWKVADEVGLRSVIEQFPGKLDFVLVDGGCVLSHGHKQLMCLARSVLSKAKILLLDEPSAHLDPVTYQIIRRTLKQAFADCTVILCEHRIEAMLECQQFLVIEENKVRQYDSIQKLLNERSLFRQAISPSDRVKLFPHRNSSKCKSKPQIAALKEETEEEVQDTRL

SMILES | plasma membrane CFTR intensity | total CFTR intensity
CC(C)C(=O)Nc1ccc(S(=O)(=O)N2CC3CC(C2)c2cccc(=O)n2C3)cc1 (stereo not given) | 92% (inactive) | 96%
CC(C)[C@H]1C(=O)N2CCC[C@H]2[C@]2(O)O[C@](NC(=O)[C@@H]3C=C4c5cccc6[nH]cc(c56)C[C@H]4N(C)C3)(C(C)C)C(=O)N12 | 106% [relative to vehicle wells set at 100] (active) | 139% [measured here: total cellular F508del-CFTR signal, relative to vehicle wells set at 100]
COP(=O)(OC)C(O)C(Cl)(Cl)Cl (stereo not given) | 96% (inactive) | 100%
CC(C)[C@@]1(NC(=O)[C@@H]2C[C@@H]3c4cccc5[nH]cc(c45)C[C@H]3N(C)C2)O[C@@]2(O)[C@@H]3CCCN3C(=O)[C@H](Cc3ccccc3)N2C1=O | 50% (inactive) | 49%
Clc1ccc(C2NCCc3nc[nH]c32)cc1 (stereo not given) | 79% [relative to vehicle wells set at 100] (inactive) | 78% [measured here: total cellular F508del-CFTR signal, relative to vehicle wells set at 100]
CC12CC[C@H]3[C@@H](CCC4(O)C[C@H](O)CCC34/C=N/NC(=O)Cc3ccccc3)C1(O)CCC2C1=CC(=O)OC1 (stereo not given in full) | 87% [relative to vehicle wells set at 100] (inactive) | 88% [measured here: total cellular F508del-CFTR signal, relative to vehicle wells set at 100]
CN1CCN(CCCN2c3ccccc3Sc3ccc(Cl)cc32)CC1 | 57% (inactive) | 48%
C[C@@]1(CO)[C@H](O)CC[C@@]2(C)[C@H]1CC[C@H]1C[C@@H]3C[C@@]12CC[C@]3(O)CO | 75% (inactive) | 83%
CC[C@@H](CO)NC(=O)[C@@H]1C=C2c3cccc4c3c(cn4C)C[C@H]2N(C)C1 | 78% (inactive) | 76%
CC(C)C[C@H]1C(=O)N2CCCC2[C@]2(O)O[C@](NC(=O)[C@@H]3C=C4c5cccc6[nH]cc(c56)CC4N(C)C3)(C(C)C)C(=O)N12 (stereo not given in full) | 123% [relative to vehicle wells set at 100] (active) | 142% [measured here: total cellular F508del-CFTR signal, relative to vehicle wells set at 100]
